# The list is not random: actives were taken first. Their share in the collection is about 9%.
# ALDH1A1 block – ALDH1A1 (human) enzyme inhibition. P00352. Purified ALDH1A1, NADH fluorescence, propionaldehyde substrate. Potency, µM (series often up to 75.3 µM), for the others: at the top dose activity, negative = inhibition, usual class: inhibitors. 220,000 compounds, 7.3% hits. AID 1030; active = well fitted inhibition curve with a large enough effect, not every such curve was filed as active; inconclusive = small, poorly fitted or top-dose-only effect, or another doubt; inactive = no such curve, though single readings can be large or run the other way;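 also: plate controls were no enzyme wells and a reference inhibitor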
# Target sequence (P00352 whole entry, looked up): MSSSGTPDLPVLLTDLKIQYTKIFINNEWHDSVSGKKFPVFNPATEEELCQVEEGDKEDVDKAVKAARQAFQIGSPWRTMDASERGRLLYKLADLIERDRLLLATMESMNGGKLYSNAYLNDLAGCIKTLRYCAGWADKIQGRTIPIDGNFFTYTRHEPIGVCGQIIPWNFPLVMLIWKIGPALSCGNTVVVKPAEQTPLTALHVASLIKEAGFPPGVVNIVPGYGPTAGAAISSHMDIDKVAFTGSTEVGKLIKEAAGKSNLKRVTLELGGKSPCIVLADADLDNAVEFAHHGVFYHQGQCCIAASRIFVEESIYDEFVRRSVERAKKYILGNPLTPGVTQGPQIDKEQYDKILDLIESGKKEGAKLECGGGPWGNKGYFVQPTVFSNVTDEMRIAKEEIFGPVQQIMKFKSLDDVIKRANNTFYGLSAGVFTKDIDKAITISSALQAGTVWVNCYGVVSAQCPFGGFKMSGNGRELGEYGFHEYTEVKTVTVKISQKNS
# Luc counter – Kinase-Glo luciferase inhibition (counter-screen). Q27757. 200,000 compounds, 0.28% hits. Kinase-Glo luciferase, ATP luminescence, 8 min. Potency, µM (series often up to 38.3 µM), inactives show at the highest dose activity change, negative = inhibition, usual class: inhibitors; also: % is scaled to controls: 0 for no effect and ±100 for the full control effect; nearly all actives have a fitted effect of over 60% in size
#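 Luminescence was the read-out, taken after 8-minute incubation at ambient temperature. Luciferase turned over luciferin with 10 uM ATP in imidazole pH 7.2 buffer containing KCl, MgCl2, Tween 20 and BSA.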
# HttQ103 aggreg – reduces HttQ103-GFP aggregates in PC12 cells; 220,000 compounds, 1.1% hits; PC12 HttQ103-GFP aggregates, Acumen cytometry, 40 h; Potency, µM (titrated, usually from 46.1 µM), for the others: top-dose activity change, negative = inhibition, usual class: inhibitors; AID 1688; also: % is scaled to controls: 0 for no effect and ±100 for the full control effect; nearly all actives have a fitted effect of over 60% in size
#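 PC12 cells with ecdysone-inducible HTT exon1 Q103-GFP, induced by 100 nM tebufenozide, given compounds in a concentration series. GFP aggregates (1–25 um, 6 SD above background) counted in lysates by laser-scanning cytometry, 488 nm excitation.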
# LMNA splice mod – changes lamin A minigene splicing in HeLa cells | Potency, µM (top dose mostly 46.1 µM), without a hit: at the top dose ratio change, negative = inhibition, hits mostly inhibitors | 200,000 compounds, 0.01% hits | HeLa LMNA splicing GFP/RFP minigene ratio, 48 h; active = well fitted inhibition curve with a large enough effect in the signal ratio, with a control signal flat, not every such curve was filed as active; inconclusive = small, poorly fitted or top-dose-only effect, or effect the other way, or a change in a side signal; the % refers to the signal ratio; also: % is scaled to controls: 0 for no effect and ±100 for the full control effect
#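 S3 HeLa cells stably expressing lamin A-EGFP splicing minigene plus DsRed2, 600 cells/well, 48 h compound exposure at 37C. Laser-scanning cytometry; analysed as GFP (500-530 nm)/RFP (575-640 nm) total intensity ratio; 0.5% DMSO vehicle.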
# HTT ATP protect – Huntington cell model cytoprotection by ATP luminescence; PC12 HTT-Q103 induced, cytoprotection, ATP luminescence, 40 h; Potency, µM (highest dose often 56.4 µM), inactives show cytoprotection (ATP increase), most hits filed as activators; 230,000 compounds, 0.14% hits; also: % of control where 0% means no effect; nearly all actives have a fitted effect of over 45% in size
#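 PC12 cells stably carrying ecdysone-inducible Htt exon 1 (Q103)–GFP were induced with 100 nM tebufenozide (final) alongside library compounds in a dose series. Cytoprotection was scored as retained ATP by ATPlite luminescence.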
# HPGD inh – blocks human HPGD enzyme activity | P15428 | purified HPGD, NADH fluorescence kinetic, PGE2 substrate | Potency, µM, for inactives: at the top dose activity change, negative = inhibition, usual class: inhibitors | 150,000 compounds, 4.3% hits | AID 894; active = well fitted inhibition curve with a large enough effect, not every such curve was filed as active; inconclusive = small, poorly fitted or top-dose-only effect, or another doubt; inactive = no such curve, though single readings can be large or run the other way; also: % is scaled to controls: 0 for no effect and ±100 for the full control effect
# Target sequence (P15428 whole entry, looked up): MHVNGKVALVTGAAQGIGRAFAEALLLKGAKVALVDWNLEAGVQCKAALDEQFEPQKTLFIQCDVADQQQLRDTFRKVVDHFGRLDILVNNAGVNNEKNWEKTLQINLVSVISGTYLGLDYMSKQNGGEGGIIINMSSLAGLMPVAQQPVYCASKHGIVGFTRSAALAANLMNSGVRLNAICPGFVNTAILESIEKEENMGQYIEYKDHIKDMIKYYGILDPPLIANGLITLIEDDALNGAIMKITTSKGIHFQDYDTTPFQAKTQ
#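 NADH formation kinetics: reaction with 30 uM PGE2 and 1 mM NAD+ (final), 20 nM enzyme, Tris-HCl pH 8 with Tween 20, after 15 min compound preincubation at room temperature. Fluorescence change, last versus first of five reads.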
# Active calls of the source: *; ? = inconclusive; . = no result shown; [ ] = remark or other dose. Unless noted, calls follow the shape of the dose curve; as a rule, active = well fitted curve in the direction sought with a large enough effect; inconclusive = small, poorly fitted or top-dose-only effect, or another doubt; inactive = no such curve, though single readings can be large; an effect the other way counts as inactive or inconclusive. Potency is read from the fitted curve at half-maximal effect.
SMILES,ALDH1A1 block,Luc counter,HttQ103 aggreg,LMNA splice mod,HTT ATP protect,HPGD inh
CCOC(=O)CSc1nnc(CSc2nc3ccccc3c(=O)[nH]2)n1-c1ccccc1,?,2%,-4%,-4%,3%,4.5µM*
CCNC(=O)/C(C#N)=C/c1c(N(Cc2ccccc2)Cc2ccccc2)nc2ccccn2c1=O,16µM*,4%,?,?,-3%[10 µM],-8%
O=C(NCCNc1ccc([N+](=O)[O-])cc1C(F)(F)F)c1ccccc1,10µM*,5%,?,?,39%[10 µM],-26%
CCc1ccc(C(=O)/C=C/c2cnn(C)c2C)s1,?,-6%,12%,?,-1%[10 µM],?
COc1ccc(CC(=O)Nc2cccc(-c3nnc(-c4ccc(C)cc4)o3)c2)cc1OC,-15%,-2%,-17%,?,6%[1.9 µM],-4%
O=C(Cn1c(=O)n(Cc2ccco2)c(=O)c2cc(Cl)ccc21)NCC1CCCO1 (configuration not stated),25µM*,2%,-13%,-8%,3%,1%
COc1ccc2c(c1)[N+](=O)C(/C(C)=N/NC(N)=S)=C(C)[N+]2=O,3.2µM*,-5%[7.66 µM],.,.,.,-19%
Cc1ccc(N=Cc2cc(C)n(C3CCCC3)c2C)cc1,8.9µM*,1%,-12%,7%,-12%,-19%
CN(CCO)c1cc(Sc2nc3ccccc3s2)c2nonc2c1[N+](=O)[O-],25µM*,-1%,5%,?,-73%,?
N#CC1=C(SCC(=O)Nc2cccc3cccnc23)NC(=O)C(C#N)C12CCCCC2 (configuration not stated),8.9µM*,0%,-33%,?,-28%[0.074 µM],-13%
O=C(Nc1cc(S(=O)(=O)N2CCOCC2)ccc1O)c1ccc2c(c1)S(=O)(=O)c1ccccc1C2=O,1.1µM*,2%,24%,-3%[46 µM],.,.
CCCc1cc2c(OC(=O)CC)c(-c3ccc(C(=O)OCC)o3)c(=O)oc2cc1OC,?,2%,30%,-15%,-6%[10 µM],?
CC(=O)Oc1ccc(N2C(=O)C3C(C2=O)C2(C)C=CC3(C)O2)cc1 (configuration not stated),0.63µM*,-4%,?,?,-76%,13µM*
CN1/C(=C\C(=S)NC(=O)c2cccc(Br)c2)C(C)(C)c2ccccc21,1µM*,.,-31%,?,18%[10 µM],.
CCOc1ccc(-n2cc(C(=O)N3CCC(C)CC3)c3cc(OC)c(OC)cc3c2=O)cc1,10%,-4%,10%,17%,5%,-14%
CCCNC(=O)NC(=O)COC(=O)c1ccc(S(=O)(=O)N(C)c2ccccc2OC)cc1,13µM*,0%,2%,?,-66%,.
CCCOc1ccc2oc(=O)c3c(c2c1)CCCN3C(=O)CN1CCCC(C(=O)OCC)C1 (configuration not stated),?,1%,22%,8%,28%,-13%
COC(=O)c1sccc1NC(=O)c1cc(C)on1,-8%,-5%,-4%,2%,-17%[0.074 µM],?
Cc1ccc(CNC(=O)/C=C/c2c(Cl)cccc2Cl)cc1,6%,-1%,19%,?,.,-3%
NC(=O)CC(NC(=O)c1cccc(Br)c1)c1ccc(NCCN2CCOCC2)c([N+](=O)[O-])c1 (configuration not stated),.,.,34%[9.22 µM],.,25%[10 µM],.
Cc1ccc(C(=O)NCC(=O)NCC(=O)OCC(=O)c2ccc([N+](=O)[O-])cc2)cc1,1µM*,-3%,12%,14%,-8%,-14%
C=CCOc1ccccc1/C=N/O,5%,3%,-3%,7%,-23%[0.074 µM],16µM*
Cc1cc(C)c2c(CN3CCOCC3)cc(=O)oc2c1C,.,.,-2%[9.22 µM],.,-22%[10 µM],.
COc1ccc(CCn2c(C)cc3c(c2=O)C(c2ccncc2)C(C#N)=C(N)O3)cc1OC (configuration not stated),?,1%,-5%,-4%,-31%,-13%
O=C1c2c(O)cccc2Cc2cccc(O)c21,25µM*,4%,-25%,?,18%,-23%
SMILES,ALDH1A1 block,Luc counter,HttQ103 aggreg,LMNA splice mod,HTT ATP protect,HPGD inh
Cc1ccccc1C(=O)N1CCN(c2ccc(NC(=S)NC(=O)c3cccs3)cc2)CC1,3%,2%,-15%,.,-28%,.
O=C(c1ccc2c(=O)n(-c3ccccc3)c(=O)[nH]c2c1)N1CCN(c2ccc(F)cc2)CC1,-8%,-5%,-8%,?,0%,-10%
CC1(C)CC(=O)C2=C(C1)NCN(Cc1ccccc1)C2,6%,-2%,11%,10%,-8%[10 µM],-4%
CCc1cc(C(=O)N2CCOCC2)c(NC2=NS(=O)(=O)c3ccccc32)s1,4%,14%,10%,-2%,-2%,-8%
COc1ccc(N2CC(NC(=O)C(=O)c3c(C)[nH]c4ccccc34)CC2=O)cc1 (configuration not stated),.,.,.,16%[46 µM],.,.
O=C1C2C3C=CC(CO)(O3)C2C(=O)N1c1ccccc1-c1ccccc1 (configuration not stated),1.1µM*,0%,?,8%,-136%,7.9µM*
CCN(CC)C(=O)c1oc2ccc(S(=O)(=O)N3CCCCCC3)cc2c1C,6%,-4%,10µM*,?,3%,-11%
CC[C@@H]1CC=C[C@H]2[C@H]1C(=O)N(Cc1ccccc1)[C@H]2c1ccc2ccccc2c1,.,.,-28%[9.22 µM],.,-42%[10 µM],.
CC(C)CC(=O)Nc1ccc([N+](=O)[O-])cc1Cl,-10%,-2%,5%[9.22 µM],12%[46 µM],10%[10 µM],.
COc1ccc(OCC(=O)OCC(=O)NCc2ccc(F)cc2)cc1,0%,-1%,0%,-3%,0%[10 µM],-6%
O=C(/C=C/c1c(F)cccc1Cl)Nc1ncccn1,7%,-9%,?,-14%,18%[0.074 µM],?
COc1ccc(Oc2nc(-c3cccnc3)nc3ccccc23)cc1,.,.,-6%[9.22 µM],.,9%[10 µM],.
COC(=O)CSc1nsc(SCC(=O)OC)c1C#N,-4%,-3%,-1%,-16%,5%[10 µM],-9%
Nc1nnc(-c2ccc(Cl)c(Cl)c2)s1,?,3%,-16%,.,-15%[10 µM],.
COc1ccc2c(c1OC)C(=O)N(c1ccc(C)c(C)c1)C2=O,?,-2%,-16%,-5%,-9%[10 µM],-18%
CCOc1ccccc1NC(=O)C(NC(=O)C1CCC(C)CC1)C(C)C (configuration not stated),3%,3%,17%,9%[46 µM],3%[10 µM],.
Cc1c(Cl)cccc1NC(=S)NNc1ncc(C(F)(F)F)cc1Cl,14µM*,2%,13µM*,1%,-64%,-11%
Clc1ccc(OCc2nn3c(-c4ccco4)nnc3s2)cc1,22µM*,-2%,?,?,-13%,?
O=C(O)C12C[C@H]3C[C@@H](C1)CC(n1ncc(N4CCN(c5ccccc5)CC4)c(Cl)c1=O)(C3)C2,1.3µM*,-3%,-15%,-14%,-18%[10 µM],-16%
COCCn1c(C)cc(C(=O)CSc2nc3ccccc3c(=O)[nH]2)c1C,7%,-3%,-29%,?,19%[10 µM],16µM*
Cc1cc(C)nc(NS(=O)(=O)c2ccc(NC(=O)c3cccs3)cc2)n1,?,7%,7%,16%,-12%,-17%

# Screens: PubChem, National Center for Advancing Translational Sciences (NCATS)
